Screens deposited in PubChem BioAssay by National Center for Advancing Translational Sciences (NCATS).
The list is not random: actives were taken first. Their share in the collection is about 3.7%.
WRN helicase inh = blocks human WRN helicase | actives 0.46% (n = 360,000) | AID 651768 | WRN helicase unwinding, fluorescent forked duplex, kinetic | Q14191 | Potency, µM (series often up to 114 µM), usual class: inhibitors; further: nearly all actives have a fitted effect of over 55% in size
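Screening of the MLSMR collection measured strand separation of a quenched forked DNA duplex (100 nM) by 20 nM WRN with 2 mM ATP, all final. Compounds were preincubated with enzyme 15 min at room temperature.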
PLK1 PBD inh = PLK1 (human) polo-box domain binding inhibition | actives 2.8% (n = 360,000) | P53350 | Potency, µM, actives largely listed as inhibitors | AID 720504 | Plk1 PBD binding of FITC phosphopeptide, fluorescence polarization; further: series mostly up to about 57 µM; nearly all actives have a fitted effect of over 65% in size
PI5P4K alpha inh = inhibitors of human PI5P4K alpha; actives 1.2% (n = 330,000); AID 652105; P48426; max response, %; PI5P4Kalpha enzyme, ADP-Glo luminescence, 60 min; stronger effect = lower value; active means max response of -50% or lower; inconclusive means between -30% and -50%; inactive means -30% or higher; further: value at the top dose of about 77 µM
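Controls without substrate or without enzyme flank wells where PI5P4Kalpha converts substrate using 5 microM ATP (final). Incubation lasts 60 minutes at room temperature; ADP formed is read by ADP-Glo luminescence.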
FEN1 inhibitor = human FEN1 inhibition; Recombinant FEN1 flap cleavage, fluorescence, 15 min; actives 0.35% (n = 390,000); Potency, µM (highest dose often 114 µM), actives largely listed as inhibitors; P39748; further: nearly all actives have a fitted effect of over 65% in size
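Potency values derive from four-parameter Hill fits of normalized qHTS data. The reaction used 10 nM FEN1 preincubated 15 min at room temperature with compound, then 50 nM DNA substrate, read at 0 and 15 min.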
TCR activator = T cell receptor activation. primary human leukocytes, anti-CD3, IL-2 HTRF, 48 h. 330,000 tested, under 10 active. Potency, µM (doses to about 9.22 µM), hits mostly activators
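IL-2 release read by HTRF sandwich (Eu cryptate donor, d2 acceptor, 665 nm emission) after 48 hr exposure of primary human leukocytes to compound together with anti-CD3 beads in the absence of co-stimulatory signals.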
VDR inh = vitamin D3 receptor (human) inhibition. VDR-SRC2-3 peptide fluorescence polarization, 2 h. AID 504847. actives 0.93% (n = 400,000). Potency, µM, actives largely listed as inhibitors
Target sequence (P11473 whole entry, looked up): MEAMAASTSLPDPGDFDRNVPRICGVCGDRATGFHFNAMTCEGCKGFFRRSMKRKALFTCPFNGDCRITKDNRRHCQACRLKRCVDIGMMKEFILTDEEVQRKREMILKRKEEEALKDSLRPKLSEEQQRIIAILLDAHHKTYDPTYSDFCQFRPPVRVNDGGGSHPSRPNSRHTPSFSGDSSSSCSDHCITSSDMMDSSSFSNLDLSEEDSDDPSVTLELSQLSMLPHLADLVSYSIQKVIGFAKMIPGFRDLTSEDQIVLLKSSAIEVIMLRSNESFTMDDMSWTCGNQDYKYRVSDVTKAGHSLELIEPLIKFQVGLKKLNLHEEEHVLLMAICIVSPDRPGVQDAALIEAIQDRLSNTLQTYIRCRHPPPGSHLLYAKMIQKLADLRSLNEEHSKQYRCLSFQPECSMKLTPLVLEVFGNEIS
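Two reagent solutions held at 4 deg C in the dark were dispensed, compounds pinned at 23 nl, and the mixture incubated 2 h at room temperature. Read-out: fluorescence polarization of VDR–SRC2-3 peptide binding.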
A number is an active result; n = inactive; u = inconclusive; x = no result shown; ! = a repeat was not active; [ ] = remark or other dose. Unless noted, the call rests on the fitted dose curve; in most records, active means well fitted curve in the direction sought with a large enough effect; inconclusive means small, poorly fitted or top-dose-only effect, or another doubt; inactive means no such curve, though single readings can be large; an effect the other way counts as inactive or inconclusive.

SMILES	WRN helicase inh	PLK1 PBD inh	PI5P4K alpha inh	FEN1 inhibitor	TCR activator	VDR inh
CC(=O)c1ccc(N2CCN(C(=O)CCCCn3c(=O)[nH]c4ccccc4c3=O)CC2)cc1	x	x	x	n	x	n
CCOc1ccc2nc(N3CCCC(C(=O)NCCc4ccc(SC)cc4)C3)sc2c1 (configuration not stated)	x	x	x	n	x	n
O=c1c(-c2ccc(Cl)cc2)nc2cnc(N3CCOCC3)nc2n1C[C@H]1CCCO1	x	x	x	x	x	n
Cn1nnnc1SCC(=O)c1ccc(Br)s1	n	u	n	n	n	u
Cc1[nH]n(-c2ccccc2)c(=O)c1C(c1cccc([N+](=O)[O-])c1)c1c(C)[nH]n(-c2ccccc2)c1=O	u	24µM	n	u	n	56µM
CC(C)(C)n1ncc2c(=O)n(Cc3ccccc3SC(F)(F)F)cnc21	x	x	x	n	x	x
COc1cc(NC(=O)CCn2cnc3ccccc3c2=O)cc(OC)c1	x	x	x	n	x	n
CN(C)/[N+]([O-])=N/Oc1cc(O/[N+]([O-])=N/N2CCCC2CO)c([N+](=O)[O-])cc1[N+](=O)[O-] (configuration not stated)	x	x	x	u	x	n
O=C(CSc1ccccn1)Nc1ccc2[nH]c(=O)[nH]c2c1	n	27µM	n	n	n	n
COc1ccc2[nH]c3c(c2c1)CCN1C(=O)C(CC(=O)NCc2ccc(OC)c(OC)c2)C[C@H](C(=O)N2CCOCC2)[C@@]31C (some centres not stated)	n	27µM	n	n	n	n
CCCCNC(=O)c1ccc2nc(-c3cccs3)c(-c3cccs3)nc2c1	x	x	x	n	x	n
O=C(O)Cn1c(SCCOc2ccc(Cl)cc2)nc2ccccc21	u	n	n	n	n	n
COc1ccc(NC(=O)CSc2nc(-c3ccccc3)cc(-c3cc(OC)c(OC)c(OC)c3)c2C#N)c(OC)c1	x	x	x	n	x	n
O=S(=O)(Nc1cccc(F)c1)c1ccc2[nH]c3c(c2c1)CCCCC3	x	x	x	n	x	n
CN(C)c1ccc(NC(=O)N2CCOCC2)cc1	n	n	n	n	n	14µM
Cc1cnc2ccccc2c1C	x	x	x	n	x	x
COc1cc(-c2noc(-c3cc(C)[nH]n3)n2)cc(OC)c1OC	x	x	x	n	x	n
COc1cc(OC)c(NC(=O)NCc2ccc3c(c2)CCN3C(=O)c2ccccc2)cc1Cl	x	x	x	n	x	n
CCC(=O)Oc1ccc2c(c1)O/C(=C\c1ccco1)C2=O	n	u	-65	n	n	n
C/C=C/C1=Cc2ccccc2C(C(C(=O)OC)C(=O)OC)N1C(=O)OC (configuration not stated)	x	x	x	x	x	n
CC1CN(C(=O)CCC(=O)NCc2cccs2)c2ccccc2O1 (configuration not stated)	x	x	x	n	x	n
CCSc1nc2c(c(=O)[nH]c(=O)n2C)n1CC(O)COc1ccc(Cl)cc1 (configuration not stated)	x	x	x	n	x	n
Cn1cc(C(c2ccccc2OCC(=O)O)c2cn(C)c3ccccc23)c2ccccc21	79µM	3µM	-53	n	x	40µM
Cc1ccccc1C(=O)Nc1nnc(S(=O)(=O)N(C)Cc2ccc(Cl)cc2)s1	x	x	x	n	x	n
Cc1cccc(-c2nnc(SCCC(=O)O)o2)c1	x	x	x	n	x	n
SMILES	WRN helicase inh	PLK1 PBD inh	PI5P4K alpha inh	FEN1 inhibitor	TCR activator	VDR inh
CC(C)c1c(O)nc(SCC(=O)N2CCCCC2)[nH]c1=O	n	n	n	n	n	n
CCc1cc[n+](CC(=O)c2ccc(F)cc2)cc1C(=O)O	x	x	x	n	x	x
O=C(CSc1n[nH]c(-c2ccncc2)n1)c1ccccc1	n	n	x	n	n	n
S=c1[nH]nc(-c2cc(-c3ccccc3)n[nH]2)n1/N=C/c1ccc(Cl)cc1	n[11.6 µM]	n	n	n	n	n
O=c1[nH]c(=O)c2[nH]c(=S)[nH]c2[nH]1	u	8.4µM	-86	u	n	u
COc1cc(/C=C2\SC(N)=NC2=O)cc(Cl)c1O	n	n	-76	n	n	n
COC1=C/C(=C/c2c(N)n3c(nc2=O)sc2cc(S(C)(=O)=O)ccc23)C=CC1=O	n[11.6 µM]	n	-76.2	n	n	n
N=C1/C(=C/c2cccs2)C(=O)N=C2SN=C(SCc3ccccc3)N12	u	27µM	n	u	n	n
C=CCn1c(SCC(=O)N2CC(=O)Nc3ccccc32)nc2scc(-c3ccccc3)c2c1=O	n	12µM	n	n	n	n
CCc1n[nH]c(=S)n1/N=C/c1cc(OC)cc([N+](=O)[O-])c1O	u	u	-57	n	n	n
Cc1ccc(S(=O)(=O)NCCC(=O)Nc2ccc(C)cc2C(=O)c2ccccc2)cc1	n	26.7µM	n	n	n	u
C=C1NN(Cc2ccccc2)C(=O)N1c1ccc(OCc2ccccc2)cc1	x	x	x	n	x	x
CCOC(=O)C1CCCN(C(=O)Cc2ccc(OC)c(OC)c2)C1 (configuration not stated)	n	n	n	n	n	n
Cc1ccc(C(=O)n2nc(C)c(S(=O)(=O)N3CCCCCC3)c2C)cc1	x	x	x	n	x	n
Cc1cc(C)c(NC(=O)CN(C)CC(=O)Nc2cccc(S(=O)(=O)N(C)c3ccccc3)c2)c(C)c1	n	n	n	n	n	n
CCOC(=O)c1scc(-c2ccccc2)c1S(=O)(=O)Nc1ccc(N(C)C)cc1	x	x	x	n	x	20µM
COc1ccc(-c2coc3cc(O)ccc3c2=O)c(O)c1O	x	x	x	x	x	50µM
O=C(c1ccc[nH]1)N1O[C@@H]2C=C[C@H]1C2	n	n	n	n	n	n
O=C(NCCSc1ccc(Br)cc1)c1ccccc1	n	27µM	n	n	n	u
O=C(Cn1c(=O)nc(-c2ccccc2)c2ccccc21)NCCc1ccc(Cl)cc1	x	x	x	n	x	n
